A short description of assay [1]: liver-stage malaria parasite load reduction – cell-based, known kinase inhibitor set, luminescence, hepatoma host viability (AID 624392).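 Also: infected cells incubated roughly two days before readout.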 As to conditions: Plasmodium liver stage in hepatoma cells, luciferase luminescence, concentration not given here; liver cell % of control: measured here: host liver cell viability; parasite % of control: stronger effect = lower value.
A short description of assay [2]: altered dexamethasone sensitivity, NF-kB reporter, cell-based, luciferase, IL-1B stimulus (AID 624486).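 As to percent of negative control (+Dex): 100% = mean signal of vehicle control wells on the plate.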 The note with it: IL-1B + dexamethasone, luminescence; percent of negative control (+Dex): actives lie on both sides, concentration not given here; z-score: measured here: IL-1B alone, no Dex.
The target in assay [3] is Cellular tumor antigen p53 (Homo sapiens) (UniProt P04637). In words: GFP-p53 level modulators in HPV16+ cells – imaging, known kinase inhibitor set, EGFP/DsRed ratio (AID 1053116).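 Also: cells exposed to compounds for 24 h at 37 °C before reading.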 The note with it: GFP-p53 stability, stronger effect = higher value; EGFP object count: measured here: GFP-p53 positive objects count.
Cellular tumor antigen p53 (Homo sapiens), sequence (P04637 whole entry, looked up): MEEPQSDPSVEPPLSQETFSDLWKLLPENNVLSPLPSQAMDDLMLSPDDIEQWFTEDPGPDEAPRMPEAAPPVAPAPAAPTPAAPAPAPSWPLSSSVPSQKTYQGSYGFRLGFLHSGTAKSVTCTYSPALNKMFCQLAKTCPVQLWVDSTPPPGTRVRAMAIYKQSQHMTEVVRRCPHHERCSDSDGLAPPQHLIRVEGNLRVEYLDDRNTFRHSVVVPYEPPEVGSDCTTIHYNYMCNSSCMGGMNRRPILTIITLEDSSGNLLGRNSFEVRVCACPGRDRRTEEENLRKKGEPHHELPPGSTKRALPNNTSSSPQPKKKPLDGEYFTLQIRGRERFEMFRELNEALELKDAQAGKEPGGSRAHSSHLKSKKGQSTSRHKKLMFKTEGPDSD
A short description of assay [4]: inducers of IRF3 signaling, differentiated THP-1 – cell-based, PMA-stimulated THP-1, luminescence (AID 1053176). The note with it: PMA-differentiated THP-1, IRF3 reporter luminescence; stronger effect = higher value.
A short description of assay [5]: C. elegans survival during P. aeruginosa infection – whole organism (AID 651566).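 Also: tested at 14 µM; sign flipped so higher z means a lower ratio.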 As to conditions: C. elegans killed by P. aeruginosa, survival ratio.
Assay [6] can be described thus: pro-inflammatory signaling induction in mouse macrophages – cell-based, murine, luminescence (AID 652131). The note with it: murine macrophage pro-inflammatory reporter, stronger effect = higher value.
Assay [7] can be described thus: MELAS cybrid and Rieske KO viability enhancers – cell-based, MELAS cybrids, Rieske KO mouse fibroblasts, CellTiter-Glo, primary screen (AID 1508586;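 active = mean z-score across replicates of 1.96 or higher in either the MELAS or the Rieske mutant cell line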;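 also: z relative to plate mean and SD of compound and empty wells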). As to conditions: low glucose. Background: ATP-based viability assays read luminescence as a measure of living cells.
Setting [8] is: MELAS cybrid survival, CellTiter-Glo 48 h, stronger effect = higher value.
[9] abbreviates: Rieske KO mouse fibroblast survival, CellTiter-Glo 72 h.

The source made the active and inactive calls. Unless noted, no rule for the calls is given here.

The values that follow come from PubChem BioAssay.

For `CNCCCn1cc(C2=C(c3cn(C)c4ccccc34)C(=O)NC2=O)c2ccccc21`, in assay [1], the liver cell % of control turned out to be 82% and the parasite % of control is 60.5% (inactive). Besides, in assay [2], the percent of negative control (+Dex) is 102% (inactive) and the z-score came out at 0.035. For the same compound, in assay [3], the EGFP object count stood at 2.5 and the EGFP/DsRed ratio was 0.00316 (inactive). Also, the fraction signal in assay [4] is -0.0095 (inactive).
With `Cn1cc(C2=C(c3c[nH]c4ccccc34)C(=O)NC2=O)c2ccccc21`, in assay [1], the liver cell % of control stood at 85.3% and the parasite % of control is 60.7% (inactive). Further, in assay [2], the percent of negative control (+Dex) is 101% (inactive) and the z-score was -1.61. Besides, in assay [3], the EGFP object count worked out at 73 and the EGFP/DsRed ratio is 0.286 (inactive). Further, the fraction signal in assay [4] was 0.0015 (inactive).
With `CC(=O)Nc1ccc2c(C3=C(c4cn(C)c5ccccc45)C(=O)NC3=O)cn(C)c2c1`, in assay [1], the liver cell % of control is 83.1% and the parasite % of control is 16.4% (inactive). In assay [2], the percent of negative control (+Dex) is 114% (inactive) and the z-score was -1.25. Also, in assay [3], the EGFP object count was 61.5 and the EGFP/DsRed ratio is 0.596 (active). Also, the fraction signal in assay [4] is -0.009 (inactive).
As to `O=c1c(Oc2ccc(F)cc2F)cc2cnc(NC3CCOCC3)nc2n1C1CCS(=O)(=O)CC1`, in assay [1], the liver cell % of control was found to be 120% and the parasite % of control is 83.4% (inactive). Moreover, in assay [2], the percent of negative control (+Dex) is 97% (inactive) and the z-score was -0.26. Also, in assay [3], the EGFP object count is 3 and the EGFP/DsRed ratio was 0.101 (inactive). The fraction signal in assay [4] was -0.0075 (inactive).
Consider `COc1cc[nH]c1C=C1C(=O)Nc2ccc(F)c(C#CC(O)C(N)C(C)O)c21` (stereo not drawn), for which, in assay [1], the liver cell % of control worked out at 76.5% and the parasite % of control was 46.6% (inactive). Also, in assay [2], the percent of negative control (+Dex) was 135% (inactive) and the z-score was 0.23. For the same compound, in assay [3], the EGFP object count turned out to be 250 and the EGFP/DsRed ratio is 1.32 (inactive). Besides, the fraction signal in assay [4] is 0.0035 (inactive).
In the case of `COc1ccc2c(c1)C(c1ccccc1Cl)=Nc1c(n[nH]c1C)N2`, in assay [1], the liver cell % of control was 81.2% and the parasite % of control is 28.8% (inactive). Moreover, in assay [2], the percent of negative control (+Dex) was 92% (inactive) and the z-score was -0.45. Moreover, in assay [3], the EGFP object count turned out to be 3 and the EGFP/DsRed ratio was 0.0722 (inactive). Also, in assay [4], the fraction signal is 0.0035 (inactive).
As for `COc1ccc(N2Cc3cnc(Nc4ccccc4)nc3N(C3CCC(O)C3)C2=O)cc1` (stereo not drawn), in assay [1], the liver cell % of control was determined as 114% and the parasite % of control is 234% (inactive). Also, in assay [2], the percent of negative control (+Dex) was 67% (active) and the z-score was -1.67. For the same compound, in assay [3], the EGFP object count is 1.5 and the EGFP/DsRed ratio was 0.0589 (inactive). For the same compound, the fraction signal in assay [4] is -0.007 (inactive).
In the case of `CN(C)CC#Cc1cccc(C(=O)c2cnn(-c3ccc(F)cc3)c2N)c1`, in assay [1], the liver cell % of control turned out to be 101% and the parasite % of control was 74.8% (inactive). In addition, in assay [2], the percent of negative control (+Dex) is 109% (inactive) and the z-score came out at 1.23. In addition, in assay [3], the EGFP object count was 3 and the EGFP/DsRed ratio is 0.0589 (inactive). The fraction signal in assay [4] was -0.001 (inactive).
On to `COc1ccccc1C(=O)c1cnc(NC2CCN(S(C)(=O)=O)CC2)nc1N`, for which, in assay [1], the liver cell % of control is 100% and the parasite % of control was 96.6% (inactive). For the same compound, in assay [2], the percent of negative control (+Dex) is 85% (inactive) and the z-score is -1.16. In addition, in assay [3], the EGFP object count is 5 and the EGFP/DsRed ratio is 0.0796 (inactive). Further, in assay [4], the fraction signal is 0.0015 (inactive).
In the case of `COc1ccc(O)c(C(=O)c2ccc(C(=O)NC3CCCNCC3NC(=O)c3ccncc3)cc2)c1F` (stereo not drawn), in assay [1], the liver cell % of control was determined as 115% and the parasite % of control was 83.5% (inactive). Besides, in assay [2], the percent of negative control (+Dex) is 68.5% (active) and the z-score was -3.04. Besides, in assay [3], the EGFP object count stood at 10.5 and the EGFP/DsRed ratio is 0.105 (inactive). For the same compound, the fraction signal in assay [4] is 0.0035 (inactive).
In the case of `N#Cc1ccc(C(=O)c2cnn(-c3ccc(F)cc3)c2N)cc1`, in assay [1], the liver cell % of control came to 103% and the parasite % of control is 59.8% (inactive). Moreover, in assay [2], the percent of negative control (+Dex) was 131% (active) and the z-score was found to be 1.97. For the same compound, in assay [3], the EGFP object count was 13 and the EGFP/DsRed ratio was 0.456 (inactive). In addition, the fraction signal in assay [4] was 0.0095 (inactive).
Consider `Cn1cc(C2=C(c3cc[nH]c3)C(=O)NC2=O)c2ccccc21`, for which, in assay [1], the liver cell % of control was determined as 109% and the parasite % of control is 26.8% (inactive). Further, in assay [2], the percent of negative control (+Dex) is 104% (inactive) and the z-score came out at 0.12. For the same compound, in assay [3], the EGFP object count came out at 3 and the EGFP/DsRed ratio is 0.329 (inactive). Further, the fraction signal in assay [4] is -0.0025 (inactive).
In turn, `CNC(=O)c1sc(-n2cnc3cc(OC)c(OC)cc32)cc1OCc1ccccc1C(F)(F)F` gave a liver cell % of control in assay [1] of 124%. For the same compound, in assay [1], the parasite % of control is 77.7% (inactive). Also, in assay [2], the percent of negative control (+Dex) was 68.5% (inactive). Further, the z-score in assay [2] was -0.645; in assay [5] it was -0.51 (inactive); in assay [6], -0.587 (inactive); in assay [7] (setting [8]) it was -0.801 (inactive); in assay [7] (setting [9]), -0.0583. The EGFP object count in assay [3] is 5.5. Moreover, the EGFP/DsRed ratio in assay [3] was 0.105 (inactive). In addition, the fraction signal in assay [4] was -0.005 (inactive).
In the case of `Cn1cc(C2=C(c3cn(C)c4cc(Cl)ccc34)C(=O)NC2=O)c2ccccc21`, in assay [1], the liver cell % of control is 82.6% and the parasite % of control was 48.4% (inactive). In addition, in assay [2], the percent of negative control (+Dex) was 126% (active) and the z-score is -0.405. For the same compound, in assay [3], the EGFP object count is 31 and the EGFP/DsRed ratio is 0.0945 (inactive). Moreover, in assay [4], the fraction signal was -0.009 (inactive).
With `Nc1c(C(=O)c2cccc(-c3cccnc3)c2)cnn1-c1ccc(F)cc1F`, in assay [1], the liver cell % of control is 175% and the parasite % of control was 28.3% (inactive). Moreover, in assay [2], the percent of negative control (+Dex) is 110% (inactive) and the z-score stood at 0.74. In assay [3], the EGFP object count came to 4.5 and the EGFP/DsRed ratio was 0.0328 (inactive). In addition, in assay [4], the fraction signal is 0.0015 (inactive).
For the compound `O=C1NC(=NC2CC2c2ccccc2)SC1=Cc1ccc2ncccc2c1` (stereo not drawn), in assay [1], the liver cell % of control came to 193% and the parasite % of control is 10.6% (inactive). For the same compound, in assay [2], the percent of negative control (+Dex) is 64% (active) and the z-score is -4.3. In assay [3], the EGFP object count is 3 and the EGFP/DsRed ratio is 0.221 (inactive). Further, the fraction signal in assay [4] was -0.0115 (inactive).
On to `Cn1cc(C2=C(c3cn(CCCCC(=N)N)c4ccccc34)C(=O)NC2=O)c2ccccc21`, for which, in assay [1], the liver cell % of control worked out at 133% and the parasite % of control was 22.6% (inactive). Moreover, in assay [2], the percent of negative control (+Dex) was 98% (inactive) and the z-score turned out to be 0.29. Moreover, in assay [3], the EGFP object count is 10.5 and the EGFP/DsRed ratio was 0.2 (inactive). In addition, the fraction signal in assay [4] is 0.0055 (inactive).
Turning to `O=c1[nH]c2nc(NC3CCOCC3)ncc2cc1Oc1ccc(F)cc1F`, in assay [1], the liver cell % of control is 94.5% and the parasite % of control is 56.1% (inactive). Further, in assay [2], the percent of negative control (+Dex) is 104% (inactive) and the z-score turned out to be 0.61. For the same compound, in assay [3], the EGFP object count was found to be 2 and the EGFP/DsRed ratio is 0.08 (inactive). Further, the fraction signal in assay [4] is -0.003 (inactive).
With `CC(=O)Nc1ccc2c(c1)C(c1ccccc1Cl)=Nc1c(n[nH]c1C)N2`, in assay [1], the liver cell % of control came to 93.6% and the parasite % of control was 30.4% (inactive). In assay [2], the percent of negative control (+Dex) was 95% (inactive) and the z-score is -0.58. Also, in assay [3], the EGFP object count turned out to be 28.5 and the EGFP/DsRed ratio is 0.33 (inactive). Moreover, the fraction signal in assay [4] is -0.003 (inactive).
In turn, `CCc1cccc(NC(=O)Nc2ccc(Oc3ccc4nc(NC(=O)OC)[nH]c4c3)cc2)c1` returned a liver cell % of control in assay [1] of 93.1%. The parasite % of control in assay [1] is 128% (inactive). Also, the percent of negative control (+Dex) in assay [2] was 106% (inactive). Further, the z-score was 0.55 in assay [2]; -0.175 (inactive) in assay [5]; 0.13 (inactive) in assay [6]; -0.411 (inactive) in assay [7] (setting [8]); -0.621 in assay [7] (setting [9]). Also, in assay [3], the EGFP object count was 106. For the same compound, in assay [3], the EGFP/DsRed ratio is 1.83 (active). Moreover, the fraction signal in assay [4] was -0.002 (inactive).
